The list is not random: actives were taken first. Their share in the collection is about 12%.
JMJD2A Tudor: qHTS Assay for Inhibitors of JMJD2A-Tudor Domain; AlphaScreen JMJD2A-Tudor / H3K4me3 peptide binding; Potency, µM (highest dose often 114 µM), usual class: inhibitors; AID 504339, 2011; Lysine-specific demethylase 4A (Homo sapiens), O75164; 390,000 compounds, 4.4% hits; note: nearly all actives have a fitted effect of over 50% in size
Sfp PPTase inh: qHTS Assay for Inhibitors of Bacillus subtilis Sfp phosphopantetheinyl transferase (PPTase); 4'-phosphopantetheinyl transferase ffp (Bacillus subtilis), Q9F4F7; Biochemical Sfp PPTase activity, qHTS; Potency, µM, hits mostly inhibitors; 310,000 compounds, 3.5% hits; AID 1490, 2009;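 note: the enzyme is Sfp with the accession as filed and its product quenches rhodamine fluorescence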
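Fluorescence-quenching assay: 15 nM Sfp-PPTase preincubated 15 min at room temperature with compound, then 5 uM rhodamine-CoA and 12.5 uM BHQ-2-labelled YbbR peptide added. Fluorescence (ex 525/em 598 nm) read at start and after 30 min; difference gives rate.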
HP1b chromo inh: HTS for Inhibitors of HP1-beta Chromodomain Interactions with Methylated Histone Tails | AlphaScreen HP1-beta / biotin-H3K9me3 peptide binding | Chromobox protein homolog 1 (Homo sapiens), P83916 | 390,000 compounds, 0.56% hits | Potency, µM (doses to about 114 µM), most hits filed as inhibitors; note: nearly all actives have a fitted effect of over 70% in size
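Compound inhibition of the preformed complex between 50 nM HP1-beta and 50 nM biotinylated H3K9me3 peptide was read by AlphaScreen. Buffer was PBS pH 7.4 with 0.01% Tween-20. Incubations ran 30 min at room temperature, with 10 ug/mL donor/acceptor beads.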
BAZ2B block: qHTS Assay for Inhibitors of BAZ2B | AlphaScreen BAZ2B-H3K14Ac peptide displacement | Potency, µM (doses to about 114 µM), actives largely listed as inhibitors | 360,000 compounds, 4.4% hits | Bromodomain adjacent to zinc finger domain protein 2B (Homo sapiens), Q9UIF8; note: nearly all actives have a fitted effect of over 60% in size
Target sequence (Q9UIF8 whole entry, looked up, the tested form may be a part): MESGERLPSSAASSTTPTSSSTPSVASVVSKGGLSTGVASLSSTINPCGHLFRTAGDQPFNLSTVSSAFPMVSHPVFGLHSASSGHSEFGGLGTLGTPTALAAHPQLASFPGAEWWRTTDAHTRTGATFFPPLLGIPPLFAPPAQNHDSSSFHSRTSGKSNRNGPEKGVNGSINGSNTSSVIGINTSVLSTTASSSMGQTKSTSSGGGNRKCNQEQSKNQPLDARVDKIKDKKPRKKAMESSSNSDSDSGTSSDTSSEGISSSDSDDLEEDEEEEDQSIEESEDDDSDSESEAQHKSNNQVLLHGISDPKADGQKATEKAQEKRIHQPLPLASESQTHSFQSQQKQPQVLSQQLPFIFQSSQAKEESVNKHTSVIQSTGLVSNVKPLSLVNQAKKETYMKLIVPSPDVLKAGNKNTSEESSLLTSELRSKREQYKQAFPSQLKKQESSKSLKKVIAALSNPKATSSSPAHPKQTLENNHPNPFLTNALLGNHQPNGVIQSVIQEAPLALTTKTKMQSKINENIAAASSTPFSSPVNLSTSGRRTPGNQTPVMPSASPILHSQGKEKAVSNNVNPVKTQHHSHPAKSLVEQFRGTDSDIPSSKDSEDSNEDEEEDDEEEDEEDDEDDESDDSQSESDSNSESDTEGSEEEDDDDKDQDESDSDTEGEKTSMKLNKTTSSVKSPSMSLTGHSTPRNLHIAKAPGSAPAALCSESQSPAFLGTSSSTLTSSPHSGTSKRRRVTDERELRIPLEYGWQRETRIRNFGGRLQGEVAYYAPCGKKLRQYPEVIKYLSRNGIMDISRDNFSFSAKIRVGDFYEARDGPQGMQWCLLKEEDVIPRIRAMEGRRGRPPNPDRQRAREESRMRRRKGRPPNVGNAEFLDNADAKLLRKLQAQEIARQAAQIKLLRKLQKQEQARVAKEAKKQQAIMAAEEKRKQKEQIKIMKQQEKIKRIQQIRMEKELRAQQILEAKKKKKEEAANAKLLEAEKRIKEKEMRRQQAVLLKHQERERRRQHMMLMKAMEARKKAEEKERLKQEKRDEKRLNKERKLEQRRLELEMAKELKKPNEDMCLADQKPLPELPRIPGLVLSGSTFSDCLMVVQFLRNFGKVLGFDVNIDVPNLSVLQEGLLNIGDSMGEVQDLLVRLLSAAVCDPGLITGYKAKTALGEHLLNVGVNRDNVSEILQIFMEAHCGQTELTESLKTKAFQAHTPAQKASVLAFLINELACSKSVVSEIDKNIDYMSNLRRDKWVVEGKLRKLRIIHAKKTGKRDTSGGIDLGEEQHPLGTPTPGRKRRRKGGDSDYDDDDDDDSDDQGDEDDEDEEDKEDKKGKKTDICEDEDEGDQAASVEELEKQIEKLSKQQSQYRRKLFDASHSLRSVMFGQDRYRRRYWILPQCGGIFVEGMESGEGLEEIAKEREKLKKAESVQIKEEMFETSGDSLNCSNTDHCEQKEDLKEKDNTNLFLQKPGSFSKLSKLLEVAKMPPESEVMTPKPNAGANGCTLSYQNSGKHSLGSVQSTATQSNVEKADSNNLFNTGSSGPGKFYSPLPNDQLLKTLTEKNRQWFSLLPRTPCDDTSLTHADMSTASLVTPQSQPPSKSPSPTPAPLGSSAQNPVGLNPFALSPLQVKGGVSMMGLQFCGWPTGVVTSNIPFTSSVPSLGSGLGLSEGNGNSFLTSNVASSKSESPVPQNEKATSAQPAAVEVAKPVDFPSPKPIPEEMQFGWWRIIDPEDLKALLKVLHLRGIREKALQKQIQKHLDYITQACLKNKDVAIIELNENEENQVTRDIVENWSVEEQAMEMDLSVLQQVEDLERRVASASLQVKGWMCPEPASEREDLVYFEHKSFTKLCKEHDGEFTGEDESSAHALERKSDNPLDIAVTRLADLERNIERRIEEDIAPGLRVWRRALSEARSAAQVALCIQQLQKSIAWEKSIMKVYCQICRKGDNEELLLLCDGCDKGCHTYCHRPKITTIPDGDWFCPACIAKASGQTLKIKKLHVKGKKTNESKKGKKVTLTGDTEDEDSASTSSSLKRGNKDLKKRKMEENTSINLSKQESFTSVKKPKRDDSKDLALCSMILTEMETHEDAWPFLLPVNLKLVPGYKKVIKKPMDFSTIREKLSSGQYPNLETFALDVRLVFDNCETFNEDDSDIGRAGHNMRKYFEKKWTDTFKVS
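AlphaScreen luminescence quantifies BAZ2B engagement of H3K14Ac peptide; the protein and biotinylated peptide are both at 50 nM final, buffer PBS pH 7.4 with 0.01% Tween-20, all steps at room temperature.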
G9a inh: qHTS Assay for Inhibitors of Histone Lysine Methyltransferase G9a; 350,000 compounds, 8.8% hits; G9a H3K9 monomethylation, AlphaScreen, 2 h; Potency, µM (series often up to 102 µM), most hits filed as inhibitors; note: nearly all actives have a fitted effect of over 75% in size
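AlphaScreen detection with an anti-monomethyl H3K9 antibody quantified product after a 2 h room-temperature reaction containing 500 nM biotinylated H3K9 peptide, 20 µM SAM and 20 nM enzyme, which had been preincubated 15 min with compound.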
A number is an active result; . = inactive; ? = inconclusive; / = not tested or not shown; [ ] = dose if it differs, or a comment. Calls come from the whole dose curve; as a rule, active = well fitted curve in the direction sought with a large enough effect; inconclusive = small, poorly fitted or top-dose-only effect, or another doubt; inactive = no such curve, though single readings can be large; an effect the other way counts as inactive or inconclusive.

SMILES	JMJD2A Tudor	Sfp PPTase inh	HP1b chromo inh	BAZ2B block	G9a inh
CCC(=O)/C=C1\Sc2ccc(OC)cc2N1CCO	.	.	.	.	.
COc1cccc(C2C(C#N)=C(N)OC3=C2C(=O)CC(c2ccco2)C3)c1OCc1ccc(F)cc1 (configuration not stated)	?	.	.	?	.[0.501 µM]
O=C(OCC(=O)N1CCCC1)c1ccccc1O	.	.	.	.	.
O=C(Nc1cccnc1Cl)c1ccc(=O)oc1	?	?	.	56µM	35µM
CC(C)[C@@H]1NC(=O)[C@@H](Cc2ccccc2)NC(=O)[C@H](CC(=O)O)NC(=O)CNC(=O)[C@H](CCCN=C(N)N)NC1=O	/	.	/	/	/
O=C(CSc1nnc(CNC(=O)c2ccccc2F)o1)c1ccccc1	?	?	.	.	71µM
O=C(CCC(=O)N1CCOc2ccc(Cl)cc21)NCc1ccccc1	.	.	.	.	.
COc1ccc(C(c2nnnn2C2CCCC2)N2CCc3ccccc3C2)cc1OC (configuration not stated)	.	.	.	?	.
Cc1ccc(Cl)cc1N1CCN(C(=O)C2CCN(S(=O)(=O)c3cnc[nH]3)CC2)CC1	.	.	.	.	.[12.7 µM]
O=C(CSc1ncn[nH]1)c1ccc(OC(F)F)cc1	.	.	.	.	25µM
Cc1cc(C)c2cc3c(N)c(C(=O)N4CCOCC4)sc3nc2c1	.	?	.	.	8.91µM
CC1CCC2(CC1)NC(=S)N(c1ccccc1)N2 (configuration not stated)	.	56µM	.	79µM	6.3µM
CC(N)(C(=O)O)c1ccc(S(=O)(=O)O)cc1 (configuration not stated)	/	50µM	/	/	.
COc1cccc(CNc2ccccn2)c1O	.	.	.	.	.[0.501 µM]
Cn1c(NC(=O)c2ccccc2)c(-c2ccccn2)c(=O)c2ccccc21	31.6µM	.	.	.	?
O=C(CNC(=O)c1ccc(Cl)c([N+](=O)[O-])c1)OC1CCCCC1=O (configuration not stated)	.	/	.	.	?
O=C1OCCN1CCN(CN1C(=O)CCC1=O)CN1C(=O)CCC1=O	.	.	.	.	.
O=C(C[n+]1cccc(/C=N/O)c1)N1CCCCCC1	.	.	.	.	.
CCO/N=C1\C(=O)N(c2ccccc2)c2ccccc21	.	.	.	.	.
O=[N+]([O-])c1cc(C(F)(F)F)cc([N+](=O)[O-])c1N1CCCNCC1	?	.	.	.	?
O=C(NCc1ccncc1)Nc1ccc2c(c1)OCO2	.	.	.	.	45µM
Cc1cccc(OCCCC(=O)Nc2ccc(S(=O)(=O)Nc3ncccn3)cc2)c1C	.	.	.	.	/
CCNC(=S)N/N=C(\C)c1ccc2ccccc2c1	/	.	/	35µM	?
CCn1c2ccccc2c2cc(CN3CCN(S(=O)(=O)Cc4ccccc4)CC3)ccc21	1µM	.	?	79µM	7.1µM
Cc1occc1-c1nnc(SCC(=O)N2CCCc3ccccc32)n1Cc1ccco1	.	.	.	.	.[12.7 µM]
SMILES	JMJD2A Tudor	Sfp PPTase inh	HP1b chromo inh	BAZ2B block	G9a inh
CN(C)c1ccc(/C=C/C(=O)c2cc(Cl)ccc2O)cc1	13µM	.	?	6.3µM	4µM
CC(C)CN(C(=O)COC(=O)C(C)N1C(=O)c2ccccc2C1=O)c1c(N)n(Cc2ccccc2)c(=O)[nH]c1=O (configuration not stated)	.	/	.	.	35µM
CCn1cc(C2Nc3ccccc3C(=O)N2O)c(C)n1 (configuration not stated)	.	.	.	.	18µM
Cc1cccc(CSc2ccc(S(=O)(=O)N3CCCC3)cn2)c1	.	/	.	.	14µM
Nc1ccc(C(=O)O)c(O)c1 (tested in a mixture with another compound)	/	.	/	/	/
CN(C)CCCn1c(NC(=O)C2CCCCC2)nc2ccccc21	.	.	.	.	.
COc1cc(C(=S)N2CCOCC2)ccc1OC(=O)c1ccccc1[N+](=O)[O-]	?	.	.	.	/
Cc1ccc2c(c1)CCCN2CC(=O)Nc1cc(S(=O)(=O)N2CCCC2)ccc1Cl	?	/	.	?	?
Cc1nn(-c2nnc(C)c(=O)[nH]2)c(C)c1SCC(=O)Nc1ccc(F)cc1	31.6µM	31.6µM	.	50.1µM	?
Oc1c(Br)cc(Br)cc1/C=N/n1c(-c2ccccc2)n[nH]c1=S	40µM	?	?	?	.[0.501 µM]
O=C(O)c1cccc(S(=O)(=O)Nc2ccc([N+](=O)[O-])cc2O)c1	?	?	.	.	22.4µM
O=C(Nc1ccc(Cl)cc1)c1ccc2c(c1)S(=O)(=O)c1ccccc1C2=O	.	/	.	/	/
CC(NC(=O)CN(C)Cc1nc2ccccc2c(=O)[nH]1)c1ccccc1 (configuration not stated)	.	.	.	.	.
CCO/C(C)=C1\C(=O)N(CC)c2ccccc21	.	.	.	.	50µM
CCOc1cccc(-c2nn(-c3ccccc3)cc2/C=C(/C#N)C(=O)NCCCn2ccnc2)c1	?	?	?	35.5µM	?
COc1ccc2nc(NC(=O)C3CCCN3S(=O)(=O)c3ccc(C)cc3)sc2c1 (configuration not stated)	.	.	.	.	.
O=C(Cn1nc(-c2ccccc2)ccc1=O)NCCN1CCN(Cc2ccccc2)CC1	.	.	.	.	.
CC(C)(CNS(=O)(=O)c1cccs1)N1CCOCC1	.	/	.	/	/
Cc1n[nH]c(=S)n1/N=C/c1c(O)ccc2ccccc12	?	63µM	.	.	/
Cc1csc2nc(CN3CCN(CC(=O)N(C)C)CC3)cc(=O)n12	.	.	.	.	45µM
C=CCN=C1NN=C(c2ccc3c(c2)OCCO3)CS1	.	.	.	.	40µM
N/C(=N\OC(=O)C1CCCCC1)c1ccc(Cl)cc1	.	.	.	.	.
Cc1ccc2c(c1)c1nnc(SCC(=O)Nc3cccc(Cl)c3C)nc1n2CC(=O)O	?	.	.	50.1µM	?
C/C(=N\NC(N)=S)C1(C)CCCCC1	35µM	?	.	.	50µM
O=C(NCCc1ccc(F)cc1)Nc1ccc([N+](=O)[O-])cc1	.	.	.	.	?
SMILES	JMJD2A Tudor	Sfp PPTase inh	HP1b chromo inh	BAZ2B block	G9a inh
COc1ccccc1NC(=O)c1ccc2nsnc2c1	13µM	.	.	.	.
CC(C)(O)C(=O)NNC(=S)NCc1ccco1	.	.	.	?	.
CC(C)(C)c1ccc(C(=O)N/C(=C\c2cccs2)C(=O)NCc2ccco2)cc1	?	.	.	?	?
CSc1nc(C)c(C(=O)C[n+]2ccccc2)cc1C#N	.	.	.	0.79µM	/
Cc1n[nH]c(=O)c2c(NC(=O)CSc3nn(-c4ccc(F)cc4)c(=S)s3)oc(C)c12	.	/	.	.	.[2.33 µM]
CCCCN=C1NN=C(c2cccc([N+](=O)[O-])c2)CS1	.	.	.	?	11µM

Screening data from PubChem.
